Test in all cases: NCI-60 one-dose screen, 48 h (100 = growth as untreated, 0 = no growth, -100 = all killed)
What all share (conditions): 10 µM unless noted

For assay [1], the system named is SK-MEL-2 melanoma.
Assay [2] relates to EKVX NSCLC.
For assay [3], the system named is SN12C renal.
Assay [4] concerns UO-31 renal.
The test system of assay [5] is TK-10 renal.
Assay [6] concerns ACHN renal.
Assay [7] relates to CAKI-1 renal.
Assay [8] relates to A498 renal.
Assay [9] deals with MOLT-4 leukemia.
For assay [10], the system named is SR leukemia.
Assay [11] has as its system RPMI-8226 leukemia.
Assay [12] relates to OVCAR-8 ovarian.
The test system of assay [13] is OVCAR-5 ovarian.
Assay [14] has as its system OVCAR-4 ovarian.
The subject of assay [15] is SK-OV-3 ovarian.
Assay [16] concerns IGROV1 ovarian.
The subject of assay [17] is OVCAR-3 ovarian.
Assay [18] has as its system HS 578T breast.
Assay [19] deals with CCRF-CEM leukemia.
Assay [20] deals with NCI/ADR-RES ovarian.

Molecules are shown by their SMILES. This is part of a sample that, as a whole, favours compounds with a hit. Of some 83,000 tested, about 20% had one in any assay.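 Percent growth is the endpoint: 0 to 100 indicates growth inhibition (40 means 60% inhibition), 0 means no net growth, and negative values indicate cell death.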 A number with no mark means an inactive call. Calls of active or inactive are those of the source. Rule for the calls: active = growth percent below 10; inactive = the rest.

As for `Cc1c(C)c2c(c(C)c1OCC(=O)O)CC[C@@](C)(CCC[C@@H](C)CCC[C@@H](C)CCCC(C)C)O2`, the growth in assay [1] is -26.6% [50 µM] (active); in assay [2], 32.3% [50 µM]; in assay [3], -32.3% [50 µM] (active); in [4] it was 32.6% [50 µM]; in assay [5] it was -0.128% [50 µM] (active); in [6], -31.9% [50 µM] (active). For the same molecule, the growth in [7] was 7.85% [50 µM] (active); in assay [8] it was -37.5% [50 µM] (active); in assay [9], -1.22% [50 µM] (active); in [10], 0.521% [50 µM] (active); in assay [11], -39.4% [50 µM] (active); in assay [12], -9.97% [50 µM] (active). Further, the growth was 25.5% [50 µM] in [13]; 45.9% [50 µM] in assay [14]; 53.3% [50 µM] in [15]; 1.82% [50 µM] (active) in assay [16]; -67.3% [50 µM] (active) in assay [17]; 23% [50 µM] in [18].

`COc1ccc(-c2nc3c(c(=O)n2C(C)=O)C(c2ccc(Cl)cc2)c2sc4c(Cl)cccc4c2O3)cc1` (stereo unspecified): the growth in assay [1] was -11.5% (active); in assay [2], 24.6%; in [3], -35.1% (active); in [4], 6.4% (active); in [5] it was -35.6% (active); in assay [6] it was 8.98% (active). The growth is -6.4% (active) in assay [7]; -2.79% (active) in assay [8]; -3.94% (active) in [19]; -11.7% (active) in [10]; -23% (active) in assay [12]; -13.8% (active) in assay [13]. Further, the growth is 24.4% in assay [14]; -22.6% (active) in assay [15]; 12.5% in assay [16]; -71.4% (active) in [17]; -15.6% (active) in assay [18]; -4.4% (active) in assay [20].

With `N#C/C(=C\c1ccc2c(c1)OCO2)n1nnc2cc(F)c(F)cc21`, the growth is 78.7% in assay [1]; 82.7% in assay [2]; 68.3% in assay [3]; 61.3% in [4]; 101% in assay [5]; 65.1% in assay [6]. The growth was 50.7% in assay [7]; 44.9% in assay [8]; 63.9% in assay [9]; 42.6% in [10]; 64.5% in assay [11]; 60.7% in assay [12]. Moreover, the growth in assay [13] is 96.8%; in [14], 64.6%; in assay [15] it was 83.6%; in assay [16] it was 71.8%; in [17], 31.8%; in assay [18], 84.7%.

For `COC(=O)[C@]12CC[C@@H](C)[C@H](C)[C@@H]1C1=CC[C@@H]3[C@@]4(C)C(C=O)=C[C@@](C)(COC(=O)/C=C/c5ccccc5)[C@@H]4[C@H](O)C[C@@]3(C)[C@]1(C)CC2`, the growth in assay [1] was -23.5% (active); in assay [2] it was 26.9%; in assay [3] it was 3.47% (active); in [4] it was 3.64% (active); in assay [5] it was 26%; in assay [6] it was -14.7% (active). The growth in assay [7] is 15%; in assay [8] it was 19.6%; in assay [19] it was 16.4%; in [10], -6.65% (active); in [12], 9.9% (active); in [13], 7.64% (active). In addition, the growth in assay [14] was 21.4%; in assay [15], 18.6%; in assay [16] it was 23.9%; in assay [17], -75.9% (active); in assay [18] it was -8.26% (active); in assay [20], 17.9%.

With `COC(=O)[C@H](CSC)N(C)C(=O)[C@@H]1CSSC[C@@H](NC(=O)c2nc3ccccc3cc2O)C(=O)NCC(=O)N1C`, the growth in assay [1] was 61.3%; in assay [2], 82.8%; in assay [3], 66.5%; in assay [4], 71.9%; in assay [5] it was 88.4%; in assay [6], 88%. The growth in assay [7] was 104%; in assay [8], 102%; in [9], 23.8%; in assay [10], 28.6%; in assay [11], 85.2%; in assay [12], 90.2%. The growth is 128% in assay [13]; 103% in [14]; 91.6% in assay [15]; 95.8% in assay [16]; 58.2% in assay [17]; 90.9% in assay [18]. Moreover, in assay [20], the growth was 104%.

Consider `O=c1[nH]ccc2nc(N3CCC(O)CC3)nc(Nc3ccc(N4CCOCC4)cc3)c12`, for which the growth in [1] is 69.3%; in [2] it was 89%; in assay [3] it was 37.8%; in assay [4], 38.2%; in assay [5], 82.1%; in [6], 55.5%. For the same molecule, the growth in assay [7] was 26.3%; in [8], 57.9%; in [19], 70.6%; in assay [11], 80.9%; in [12], 85.5%; in assay [13], 42.6%. For the same molecule, the growth in [14] is 112%; in [15], 14.9%; in assay [16], 47.3%; in assay [17] it was 101%; in assay [18] it was 45.7%; in assay [20], 95.2%.

In the case of `COc1cc2c(cc1-c1c(C)noc1C)ncc1nc(C3CCC(F)(F)CC3)n(C3CCC(OC(F)F)CC3)c12` (stereo unspecified), the growth in assay [1] was 46%; in assay [2], 53.9%; in [3], 76.6%; in assay [4] it was 18.2%; in assay [5], 41.3%; in assay [6], 66.2%. For the same molecule, the growth in assay [7] is 52.1%; in assay [8] it was 61.2%; in assay [9], 59.7%; in assay [10], 33.5%; in assay [11], 20%; in assay [12], 65.2%. Besides, the growth is 76.2% in [13]; 50.5% in assay [14]; 17.6% in [15]; 70.1% in [16]; 44.6% in [17]; 61.4% in [18]. The growth in assay [20] was 47.4%.

For `CCN1C(=O)N(CC)C2C1NN=c1s/c(=C\c3cccs3)c(=O)n12` (stereo unspecified), the growth was 42% in assay [1]; 60.6% in assay [2]; 29.7% in assay [3]; 50.2% in [4]; 5.35% (active) in [5]; 42.2% in assay [6]. The growth is 35.4% in [7]; -12.4% (active) in [8]; 26.6% in [19]; 37.7% in assay [11]; 16.9% in assay [12]; 41.3% in [13]. Besides, the growth in [14] is 53.2%; in assay [15], 45.6%; in assay [16], 27.4%; in assay [17] it was -17.5% (active); in assay [18], 22.5%; in assay [20] it was -16.5% (active).
